About 79,000 compounds went through this panel and 15% of them were active in at least one assay; those are over-represented in the sample as a whole. The source made the active and inactive calls. Rule as the data show it: active = growth inhibition above about 70%; inactive = the rest.
Experiments:
[1] = NCI Yeast Anticancer Drug Screen. Data for the mec2-1 strain (AID 157); conditions: S. cerevisiae mec2-1 strain, stronger effect = higher value
Method in brief: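 Each compound was tested on mec2-1 yeast, a strain altered in DNA damage repair or cell cycle control. Growth inhibition is reported relative to vehicle.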

[2] = NCI Yeast Anticancer Drug Screen. Data for the rad14 strain (AID 159);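 also: 0% = growth of vehicle-treated control cultures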; conditions: S. cerevisiae rad14 strain growth inhibition, stronger effect = higher value
Method in brief: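 Screen for anticancer potential: a yeast strain altered in DNA damage repair is grown with compound, and reduced growth is quantified against vehicle controls.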

[3] = NCI Yeast Anticancer Drug Screen. Data for the sgs1 mgt1 strain (AID 161);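 also: 0% = growth of cultures given vehicle only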; conditions: S. cerevisiae sgs1 mgt1 strain, stronger effect = higher value
Method in brief: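 Read-out: growth inhibition vs vehicle controls. Cells: mutant yeast strain deficient in DNA damage repair.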

[4] = NCI Yeast Anticancer Drug Screen. Data for the CLN2oe strain (AID 163);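 also: 0% = growth of vehicle-only control cultures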; conditions: S. cerevisiae CLN2oe strain, stronger effect = higher value
Method in brief: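 First, the altered yeast strain was treated with each compound; second, its growth was measured; finally, inhibition was derived by comparison with vehicle controls.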

[5] = NCI Yeast Anticancer Drug Screen. Data for the cln2 rad14 strain (AID 165);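 also: 0% = growth equal to vehicle treated cultures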; conditions: S. cerevisiae cln2 rad14 strain, stronger effect = higher value
Method in brief: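 Test compounds were added to cln2 rad14 yeast cultures; inhibition of growth was then determined by comparison with vehicle treatment.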

[6] = NCI Yeast Anticancer Drug Screen. Data for the wt2 strain (AID 169);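 also: 0% = growth of vehicle-treated yeast cultures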; conditions: S. cerevisiae wt2 strain growth inhibition, stronger effect = higher value
Method in brief: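 The panel's yeast strains carry defined changes in DNA repair or cell cycle genes. Each strain is grown with compound, and growth loss is scored relative to vehicle.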

[7] = NCI Yeast Anticancer Drug Screen. Data for the mlh1 strain (AID 171);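 also: 0% = growth of vehicle-treated control cultures of the same strain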; conditions: S. cerevisiae mlh1 strain growth inhibition, stronger effect = higher value
Method in brief: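 Inhibition values reflect reduced yeast growth in the presence of compound, referenced to vehicle controls, using a strain chosen for its alteration in DNA repair or cell cycle control.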

[8] = NCI Yeast Anticancer Drug Screen. Data for the sgs1 strain (AID 173);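 also: 0% = growth of vehicle-only control cultures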; conditions: S. cerevisiae sgs1 mutant, stronger effect = higher value
Method in brief: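 Vehicle-treated cultures served as reference for growth inhibition of a yeast strain altered in DNA damage repair or cell cycle control after compound exposure.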

[9] = NCI Yeast Anticancer Drug Screen. Data for the mlh1 rad18 strain (AID 175); conditions: S. cerevisiae mlh1 rad18 strain growth inhibition, stronger effect = higher value
Method in brief: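 Inhibition values reflect reduced growth of mutant yeast versus vehicle-treated controls following compound exposure; the mutations affect DNA damage repair.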

[10] = NCI Yeast Anticancer Drug Screen. Data for the rad18 strain (AID 177); conditions: S. cerevisiae rad18 mutant growth inhibition, stronger effect = higher value
Method in brief: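 Steps: expose repair-mutant yeast to compound; measure growth; express as inhibition relative to vehicle control.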

[11] = NCI Yeast Anticancer Drug Screen. Data for the rad52 strain (AID 147);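 also: 0% = growth of vehicle-treated control cultures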; conditions: S. cerevisiae rad52 mutant growth inhibition, stronger effect = higher value
Method in brief: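 Inhibition of yeast growth, referenced to vehicle controls, was the measured output for a strain with defective DNA damage repair.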

[12] = NCI Yeast Anticancer Drug Screen. Data for the wt1 strain (AID 149);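 also: 0% = growth of vehicle-treated wt1 cultures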; conditions: S. cerevisiae wt1 strain (SPY 50644) growth inhibition, stronger effect = higher value
Method in brief: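 Using yeast strain wt1, compound-induced growth inhibition was determined against vehicle-treated cultures.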

[13] = NCI Yeast Anticancer Drug Screen. Data for the rad50EPP+ strain (AID 151);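 also: 0% = growth of vehicle-treated control cultures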; conditions: S. cerevisiae rad50 mutant strain, stronger effect = higher value
Method in brief: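 Genetically defined yeast (rad50EPP+, DNA damage repair alteration) is grown with compound, and inhibition of growth is expressed relative to vehicle-treated controls.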

[14] = NCI Yeast Anticancer Drug Screen. Data for the mgt1 strain (AID 153); conditions: S. cerevisiae mgt1 mutant growth inhibition, stronger effect = higher value
Method in brief: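 In the mgt1 strain, test compounds were added and growth inhibition was determined relative to vehicle-treated controls.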

[15] = NCI Yeast Anticancer Drug Screen. Data for the rad50 strain (AID 155);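 also: 0% = growth of vehicle-only cultures of the same strain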; conditions: S. cerevisiae rad50 strain growth inhibition, stronger effect = higher value
Method in brief: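 Relative growth inhibition (compound vs vehicle) was measured in yeast with a defined repair-gene alteration.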

[16] = NCI Yeast Anticancer Drug Screen. Data for the bub3 strain (AID 167); conditions: S. cerevisiae bub3 mutant strain, stronger effect = higher value
Method in brief: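 Screening used yeast with an engineered genetic alteration affecting cell cycle control. Compound-exposed cultures were compared with vehicle cultures, and reduced growth was taken as inhibition.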

[17] = at 5.0 µM (retest, dose inferred, filed as 0.5)
[18] = at 50.0 µM (retest, dose inferred, filed as 5.0)

Measured: growth inhibition

O=S(=O)(O)c1ccc(Cl)cc1.[Cd]
inactive: [1]; [17] 6% | [1]; at 11.0 µM 14% | [1]; at 33.0 µM 25% | [1]; [18] 46% | [1]; at 50.0 µM 39.4% | [1]; at 100.0 µM 37% | [2]; at 1.2 µM -2% | [2]; at 3.7 µM 18% | [2]; at 11.0 µM 48% | [3]; [17] 23% | [3]; [18] 53% | [3]; at 50.0 µM 50.5% | [4]; at 1.2 µM -18% | [4]; at 3.7 µM -17% | [4]; at 11.0 µM -6% | [4]; at 33.0 µM 8% | [4]; at 100.0 µM 20% | [5]; [17] 8% | [5]; [18] 11% | [5]; at 50.0 µM 21.4% | [6]; at 1.2 µM 2% | [6]; at 3.7 µM 11% | [6]; at 11.0 µM 20% | [6]; at 33.0 µM 32% | [6]; at 100.0 µM 44% | [7]; at 1.2 µM -1% | [7]; at 3.7 µM 7% | [7]; at 11.0 µM 17% | [7]; at 33.0 µM 50% | [8]; at 1.2 µM 2% | [8]; at 3.7 µM 10% | [8]; at 11.0 µM 17% | [8]; at 33.0 µM 29% | [8]; at 100.0 µM 44% | [9]; [17] 24% | [9]; [18] 47% | [9]; at 50.0 µM 59% | [10]; at 1.2 µM 0% | [10]; at 3.7 µM 8% | [10]; at 11.0 µM 23% | [10]; at 33.0 µM 44% | [10]; at 100.0 µM 51%
active: [2]; at 33.0 µM 71% | [2]; at 100.0 µM 86% | [7]; at 100.0 µM 82%

C[N+](CCCl)(CCCl)Cc1cccc2cccc([N+](=O)[O-])c12
active: [11]; at 11.0 µM 74% | [11]; at 33.0 µM 92% | [11]; at 100.0 µM 94% | [13]; at 11.0 µM 80% | [13]; at 33.0 µM 95% | [13]; at 100.0 µM 96% | [15]; at 33.0 µM 90% | [15]; [18] 85% | [15]; at 50.0 µM 80.1% | [15]; at 100.0 µM 94% | [1]; at 100.0 µM 77% | [2]; at 33.0 µM 88% | [2]; at 100.0 µM 89% | [5]; [18] 78% | [5]; at 50.0 µM 74.5% | [8]; at 100.0 µM 77% | [9]; [18] 81% | [9]; at 50.0 µM 77.4% | [10]; at 11.0 µM 91% | [10]; at 33.0 µM 95% | [10]; at 100.0 µM 96%
inactive: [11]; at 1.2 µM 31% | [11]; at 3.7 µM 47% | [12]; at 1.2 µM 31% | [12]; at 3.7 µM 9% | [12]; at 11.0 µM 31% | [12]; at 33.0 µM 28% | [12]; at 100.0 µM 39% | [13]; at 1.2 µM 20% | [13]; at 3.7 µM 35% | [14]; at 1.2 µM 3% | [14]; at 3.7 µM 6% | [14]; at 11.0 µM -15% | [14]; at 33.0 µM -5% | [14]; at 100.0 µM 9% | [15]; at 1.2 µM 26% | [15]; at 3.7 µM 44% | [15]; [17] 37% | [15]; at 11.0 µM 67% | [1]; at 1.2 µM -4% | [1]; at 3.7 µM 10% | [1]; [17] 1% | [1]; at 11.0 µM 10% | [1]; at 33.0 µM 44% | [1]; [18] 56% | [1]; at 50.0 µM 47% | [2]; at 1.2 µM -9% | [2]; at 3.7 µM -1% | [2]; at 11.0 µM 32% | [3]; [17] 15% | [3]; [18] 44% | [3]; at 50.0 µM 39.2% | [4]; at 1.2 µM -8% | [4]; at 3.7 µM -10% | [4]; at 11.0 µM -17% | [4]; at 33.0 µM -13% | [4]; at 100.0 µM -6% | [5]; [17] 17% | [16]; at 1.2 µM -20% | [16]; at 3.7 µM -26% | [16]; [17] 9% | [16]; at 11.0 µM -22% | [16]; at 33.0 µM -10% | [16]; [18] 45% | [16]; at 50.0 µM 0.4% | [16]; at 100.0 µM 3% | [6]; at 1.2 µM -10% | [6]; at 3.7 µM -6% | [6]; at 11.0 µM -10% | [6]; at 33.0 µM -1% | [6]; at 100.0 µM 23% | [7]; at 1.2 µM 7% | [7]; at 3.7 µM -2% | [7]; at 11.0 µM -1% | [7]; at 33.0 µM 4% | [7]; at 100.0 µM 21% | [8]; at 1.2 µM 20% | [8]; at 3.7 µM 19% | [8]; at 11.0 µM 41% | [8]; at 33.0 µM 63% | [9]; [17] 31% | [10]; at 1.2 µM 11% | [10]; at 3.7 µM 56%

Cc1ccc2nc3sc(=O)sc3nc2c1
active: [11]; at 11.0 µM 99% | [11]; at 33.0 µM 98% | [11]; at 100.0 µM 96% | [12]; at 11.0 µM 88% | [12]; at 33.0 µM 98% | [12]; at 100.0 µM 97% | [13]; at 11.0 µM 79% | [13]; at 33.0 µM 96% | [13]; at 100.0 µM 95% | [14]; at 11.0 µM 96% | [14]; at 33.0 µM 98% | [14]; at 100.0 µM 98% | [15]; at 11.0 µM 96% | [15]; at 33.0 µM 97% | [15]; [18] 92% | [15]; at 50.0 µM 97% | [15]; at 100.0 µM 96% | [1]; at 11.0 µM 98% | [1]; at 33.0 µM 98% | [1]; [18] 97% | [1]; at 50.0 µM 93.8% | [1]; at 100.0 µM 97% | [2]; at 11.0 µM 99% | [2]; at 33.0 µM 98% | [2]; at 100.0 µM 97% | [3]; [18] 94% | [3]; at 50.0 µM 98.1% | [4]; at 33.0 µM 94% | [4]; at 100.0 µM 97% | [5]; [18] 89% | [5]; at 50.0 µM 92% | [16]; at 33.0 µM 97% | [16]; [18] 91% | [16]; at 50.0 µM 97% | [16]; at 100.0 µM 95% | [6]; at 11.0 µM 95% | [6]; at 33.0 µM 98% | [6]; at 100.0 µM 97% | [7]; at 11.0 µM 98% | [7]; at 33.0 µM 98% | [7]; at 100.0 µM 95% | [8]; at 11.0 µM 97% | [8]; at 33.0 µM 97% | [8]; at 100.0 µM 96% | [9]; [18] 91% | [9]; at 50.0 µM 96.2% | [10]; at 11.0 µM 99% | [10]; at 33.0 µM 98% | [10]; at 100.0 µM 97%
inactive: [11]; at 1.2 µM 48% | [11]; at 3.7 µM 66% | [12]; at 1.2 µM -2% | [12]; at 3.7 µM 22% | [13]; at 1.2 µM 26% | [13]; at 3.7 µM 49% | [14]; at 1.2 µM 22% | [14]; at 3.7 µM 40% | [15]; at 1.2 µM 13% | [15]; at 3.7 µM 27% | [15]; [17] 27% | [1]; at 1.2 µM 16% | [1]; at 3.7 µM 37% | [1]; [17] -7% | [2]; at 1.2 µM 14% | [2]; at 3.7 µM 33% | [3]; [17] 13% | [4]; at 1.2 µM -15% | [4]; at 3.7 µM 7% | [4]; at 11.0 µM 37% | [5]; [17] 30% | [16]; at 1.2 µM -2% | [16]; at 3.7 µM 14% | [16]; [17] 59% | [16]; at 11.0 µM 52% | [6]; at 1.2 µM 11% | [6]; at 3.7 µM 34% | [7]; at 1.2 µM 27% | [7]; at 3.7 µM 50% | [8]; at 1.2 µM 42% | [8]; at 3.7 µM 68% | [9]; [17] 38% | [10]; at 1.2 µM 29% | [10]; at 3.7 µM 56%

Source: PubChem BioAssay (NCI)
